{
  "source": "PubChem BioAssay",
  "note": "Records with an inconclusive call do not appear. The source made the active and inactive calls. Unless noted, cut-off not given; nearly all actives show AC50 up to about 26 µM.",
  "data": [
    {"experiment": "EMT-state selective cytotoxicity in co-culture – imaging, PC-3E GFP, TEM4-18 mCherry, primary screen (AID 1345086);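 further: cells exposed to compound for 72 h before imaging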", "settings": "PC-3E GFP / TEM4-18 mCherry co-culture, imaging cell counts; measured here: mesenchymal TEM4-18 mCherry cell survival; at 1 µM", "values": [
      {"molecule": "O=c1[nH]cc(F)c(=O)[nH]1", "normalised cell number": 0.77},
      {"molecule": "CCc1nc(N)nc(N)c1-c1ccc(Cl)cc1", "normalised cell number": 0.75},
      {"molecule": "CCc1cccc2c3c([nH]c12)C(CC)(CC(=O)O)OCC3", "note": "(stereo not given)", "normalised cell number": 1.03},
      {"molecule": "Nc1ncn([C@@H]2O[C@H](CO)[C@@H](O)[C@H]2O)c(=O)n1", "normalised cell number": 0.82},
      {"molecule": "Cc1ccccc1C(OCCN(C)C)c1ccccc1", "note": "(stereo not given)", "normalised cell number": 0.85},
      {"molecule": "Cc1ccc(C)c(OCCCC(C)(C)C(=O)O)c1", "normalised cell number": 1.03},
      {"molecule": "NC(=O)c1cnccn1", "normalised cell number": 1.03},
      {"molecule": "CCCCCCNC(=O)n1cc(F)c(=O)[nH]c1=O", "normalised cell number": 0.75},
      {"molecule": "COC1=CC(=O)C[C@@H](C)[C@]12Oc1c(Cl)c(OC)cc(OC)c1C2=O", "normalised cell number": 1.07},
      {"molecule": "Cc1ncc([N+](=O)[O-])n1CC(C)O", "note": "(stereo not given)", "normalised cell number": 0.94},
      {"molecule": "N[C@@H](C(=O)N[C@@H]1C(=O)N2C(C(=O)O)=C(Cl)CS[C@H]12)c1ccccc1", "normalised cell number": 1.1},
      {"molecule": "CO[C@@]1(NC(=O)Cc2cccs2)C(=O)N2C(C(=O)O)=C(COC(N)=O)CS[C@@H]21", "normalised cell number": 1.09},
      {"molecule": "OCCN1CCN(CCCN2c3ccccc3Sc3ccc(C(F)(F)F)cc32)CC1", "normalised cell number": 0.95},
      {"molecule": "CN(C)CCOC(c1ccc(Cl)cc1)c1ccccn1", "note": "(stereo not given)", "normalised cell number": 1.26},
      {"molecule": "Cc1onc(-c2c(Cl)cccc2Cl)c1C(=O)N[C@@H]1C(=O)N2[C@@H]1SC(C)(C)[C@@H]2C(=O)O", "normalised cell number": 1.67},
      {"molecule": "COc1cc2nc(N(C)CCCNC(=O)C3CCCO3)nc(N)c2cc1OC", "note": "(stereo not given)", "normalised cell number": 1.09},
      {"molecule": "NS(=O)(=O)c1cc(C2(O)NC(=O)c3ccccc32)ccc1Cl", "note": "(stereo not given)", "normalised cell number": 1.3},
      {"molecule": "CN(C)CCc1c[nH]c2ccc(C[C@H]3COC(=O)N3)cc12", "normalised cell number": 1},
      {"molecule": "Cc1ccc(-c2cc(C(F)(F)F)nn2-c2ccc(S(N)(=O)=O)cc2)cc1", "normalised cell number": 1.32},
      {"molecule": "CN[C@H]1CC[C@@H](c2ccc(Cl)c(Cl)c2)c2ccccc21", "normalised cell number": 1.05},
      {"molecule": "O=S(=O)(O)CCS", "normalised cell number": 1.09},
      {"molecule": "C/C=C/C(=O)N(CC)c1ccccc1C", "normalised cell number": 0.97},
      {"molecule": "COc1ccc(OC)c(C(O)CNC(=O)CN)c1", "note": "(stereo not given)", "normalised cell number": 1.2},
      {"molecule": "Cn1cnc([N+](=O)[O-])c1Sc1ncnc2nc[nH]c12", "normalised cell number": 1.11},
      {"molecule": "c1ccc2[nH]c(-c3cscn3)nc2c1", "normalised cell number": 1.16},
      {"molecule": "CCCNCC(O)COc1ccccc1C(=O)CCc1ccccc1", "note": "(stereo not given)", "normalised cell number": 1.41},
      {"molecule": "NC(=O)N1c2ccccc2CC(=O)c2ccccc21", "normalised cell number": 1.09},
      {"molecule": "Cc1cn([C@H]2C[C@H](N=[N+]=[N-])[C@@H](CO)O2)c(=O)[nH]c1=O", "normalised cell number": 1.09},
      {"molecule": "CN(CCOc1ccc(CC2SC(=O)NC2=O)cc1)c1ccccn1", "note": "(stereo not given)", "normalised cell number": 1.5},
      {"molecule": "COc1ccccc1OCC(O)COC(N)=O", "note": "(stereo not given)", "normalised cell number": 1.16},
      {"molecule": "OC(CCN1CCCC1)(c1ccccc1)C1CCCCC1", "note": "(stereo not given)", "normalised cell number": 1.03},
      {"molecule": "O=C1C(CCS(=O)c2ccccc2)C(=O)N(c2ccccc2)N1c1ccccc1", "note": "(stereo not given)", "normalised cell number": 1.24},
      {"molecule": "COC(=O)Nc1nc2ccc(C(=O)c3ccccc3)cc2[nH]1", "normalised cell number": 0.29},
      {"molecule": "CCn1cc(C(=O)O)c(=O)c2cc(F)c(N3CCN(C)CC3)cc21", "normalised cell number": 1.38},
      {"molecule": "CN1CCCC(n2nc(Cc3ccc(Cl)cc3)c3ccccc3c2=O)CC1", "note": "(stereo not given)", "normalised cell number": 1.03},
      {"molecule": "NCc1ccc(S(N)(=O)=O)cc1", "normalised cell number": 0.74},
      {"molecule": "Clc1ccc2c(c1)C(N1CCNCC1)=Nc1ccccc1O2", "normalised cell number": 0.27},
      {"molecule": "CC(C)(C)NCC(O)COc1cccc2c1C[C@H](O)[C@H](O)C2", "note": "(stereo not given in full)", "normalised cell number": 1.1},
      {"molecule": "NS(=O)(=O)c1cc2c(cc1Cl)NC=NS2(=O)=O", "normalised cell number": 0.45}
    ]},
    {"experiment": "viability loss in pontine glioma line – cell-based, SU-DIPG-XVII, MIPE5.0, CellTiter-Glo, qHTS, dose response (AID 1347060);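 on AC50: cells exposed to compound for 48 hours before viability readout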", "settings": "CellTiter-Glo ATP luminescence", "values": [
      {"molecule": "CCc1nc(N)nc(N)c1-c1ccc(Cl)cc1", "AC50": "3.72 µM (active)"},
      {"molecule": "Nc1ncn([C@@H]2O[C@H](CO)[C@@H](O)[C@H]2O)c(=O)n1", "AC50": "1.48 µM (active)"},
      {"molecule": "Cc1ccc(C)c(OCCCC(C)(C)C(=O)O)c1", "outcome": "inactive"},
      {"molecule": "CCCCCCNC(=O)n1cc(F)c(=O)[nH]c1=O", "outcome": "inactive"},
      {"molecule": "Cc1ncc([N+](=O)[O-])n1CC(C)O", "note": "(stereo not given)", "outcome": "inactive"},
      {"molecule": "OCCN1CCN(CCCN2c3ccccc3Sc3ccc(C(F)(F)F)cc32)CC1", "AC50": "10.5 µM (active)"},
      {"molecule": "O=S(=O)(O)CCS", "outcome": "inactive"},
      {"molecule": "C/C=C/C(=O)N(CC)c1ccccc1C", "outcome": "inactive"},
      {"molecule": "CCCNCC(O)COc1ccccc1C(=O)CCc1ccccc1", "note": "(stereo not given)", "outcome": "inactive"},
      {"molecule": "CN(CCOc1ccc(CC2SC(=O)NC2=O)cc1)c1ccccn1", "note": "(stereo not given)", "outcome": "inactive"},
      {"molecule": "COC(=O)Nc1nc2ccc(C(=O)c3ccccc3)cc2[nH]1", "AC50": "0.0934 µM (active)"},
      {"molecule": "CCn1cc(C(=O)O)c(=O)c2cc(F)c(N3CCN(C)CC3)cc21", "outcome": "inactive"},
      {"molecule": "NS(=O)(=O)c1cc2c(cc1Cl)NC=NS2(=O)=O", "outcome": "inactive"}
    ]},
    {"experiment": "viability loss in pontine glioma line – cell-based, SU-DIPG-XIII, MIPE4.0, CellTiter-Glo, qHTS, dose response (AID 1347061; cut-off not given, nearly all actives have AC50 up to about 37 µM;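 further: cells exposed to compound for 48 hours before readout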)", "settings": "CellTiter-Glo ATP luminescence", "values": [
      {"molecule": "O=c1[nH]cc(F)c(=O)[nH]1", "outcome": "inactive"},
      {"molecule": "CCc1nc(N)nc(N)c1-c1ccc(Cl)cc1", "outcome": "inactive"},
      {"molecule": "CCc1cccc2c3c([nH]c12)C(CC)(CC(=O)O)OCC3", "note": "(stereo not given)", "outcome": "inactive"},
      {"molecule": "Cc1ccccc1C(OCCN(C)C)c1ccccc1", "note": "(stereo not given)", "outcome": "inactive"},
      {"molecule": "NC(=O)c1cnccn1", "AC50": "18.7 µM (active)"},
      {"molecule": "N[C@@H](C(=O)N[C@@H]1C(=O)N2C(C(=O)O)=C(Cl)CS[C@H]12)c1ccccc1", "outcome": "inactive"},
      {"molecule": "COc1cc2nc(N(C)CCCNC(=O)C3CCCO3)nc(N)c2cc1OC", "note": "(stereo not given)", "outcome": "inactive"},
      {"molecule": "CN(C)CCc1c[nH]c2ccc(C[C@H]3COC(=O)N3)cc12", "outcome": "inactive"},
      {"molecule": "c1ccc2[nH]c(-c3cscn3)nc2c1", "outcome": "inactive"},
      {"molecule": "NC(=O)N1c2ccccc2CC(=O)c2ccccc21", "outcome": "inactive"},
      {"molecule": "COc1ccccc1OCC(O)COC(N)=O", "note": "(stereo not given)", "outcome": "inactive"},
      {"molecule": "COC(=O)Nc1nc2ccc(C(=O)c3ccccc3)cc2[nH]1", "AC50": "18.7 µM (active)"},
      {"molecule": "Clc1ccc2c(c1)C(N1CCNCC1)=Nc1ccccc1O2", "outcome": "inactive"}
    ]}
  ]
}
